Our source for the outcome values is PubChem BioAssay AID602295 (Broad Institute, 2012).

Calls of active or inactive are those of the source.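 How the source made its calls: active means every separate test run called active, meaning the signal drops and a potency is fitted within twice the top valid dose; inconclusive means runs disagree, poor fit, or flat partial inhibition; inactive means all runs inactive, flat, opposite direction or too weak.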

The target in the experiment is Mitogen-activated protein kinase 3 (Homo sapiens) (UniProt P27361). Nature of the experiment: ERK1 kinase inhibitors, dose response, selectivity assay for Dyrk1A inhibitor NFAT project, biochemical, ADP-Glo luminescence, cherry pick, set 2 (AID 602295). Conditions: 120 min; series mostly up to 10 µM. On the technique in general: ADP-Glo turns the ADP formed in a reaction into a luminescent signal.
Mitogen-activated protein kinase 3 (Homo sapiens), sequence (P27361 whole entry, looked up): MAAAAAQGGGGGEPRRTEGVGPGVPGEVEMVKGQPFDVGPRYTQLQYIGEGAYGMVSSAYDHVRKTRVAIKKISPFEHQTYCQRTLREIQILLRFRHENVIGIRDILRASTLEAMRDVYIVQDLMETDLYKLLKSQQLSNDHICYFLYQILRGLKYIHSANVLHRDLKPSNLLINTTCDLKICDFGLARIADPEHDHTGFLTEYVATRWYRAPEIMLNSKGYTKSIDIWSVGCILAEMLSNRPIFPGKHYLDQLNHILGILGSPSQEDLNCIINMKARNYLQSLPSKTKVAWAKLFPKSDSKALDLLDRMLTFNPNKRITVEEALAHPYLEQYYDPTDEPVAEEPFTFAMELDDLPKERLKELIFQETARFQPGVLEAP
Regarding `c1csc(CNc2ncnc3ccc(-c4ccoc4)cc23)c1`, the call was inactive.

Consider `Cc1nc(NC(=O)c2ccccc2)sc1-c1csc(NCc2ccco2)n1`, for which the molecule was called inactive. As to `CCCNc1ncnc2ccc(-c3ccc4c(c3)OCO4)cc12`, the call was inactive.

Consider `Cc1ccc(CNc2ncnc3ccc(-c4ccc5c(c4)OCO5)cc23)o1`, for which the call was inactive. The result for `O=C(O)COc1ccc(/C=C/c2nc3ccc([N+](=O)[O-])cc3s2)cc1` reads “inactive”; that for `Cc1occc1CNc1ncnc2ccc(-c3ccc4c(c3)OCO4)cc12`, “inactive”; that for `CCN1CCN(Cc2ccc(NC(=O)c3ccc(C)c(/C=C/c4cnc(Nc5cc(N6CCNCC6)nc(C)n5)cn4)c3)cc2C(F)(F)F)CC1`, “inactive”.

On to `CC(=O)Nc1ccc(SCc2ncc(-c3ccccc3)o2)cc1`, for which the result was inactive. With `COc1ccc2c(Cl)c(C(=O)NCc3ccco3)sc2c1` the entry was “inactive”; with `c1nc(NCC2CCCO2)c2cc(-c3ccc4c(c3)OCO4)ccc2n1` (stereo not drawn), “inactive”; with `Clc1ccc(CNc2nccc(-c3ccc4c(c3)OCO4)n2)cc1Cl`, “inactive”.

On to `Clc1ccc(CNc2cc(-c3ccc4c(c3)OCO4)ncn2)cc1`, for which the call was inactive. Consider `Cc1noc(NS(=O)(=O)c2ccc(NC(=O)c3oc4ccc(F)cc4c3C)cc2)c1C`, for which the molecule was called inactive. With `Cc1ccc(CNc2ncnc3ccc(-c4ccoc4C)cc23)o1`, the molecule was called inactive. With `Cc1noc(NS(=O)(=O)c2ccc(NC(=O)c3oc4ccc(Cl)cc4c3C)cc2)c1C` the entry was “inactive”; with `Cc1c(-c2ccnc(NCc3ccc(Cl)cc3)n2)sc(=O)n1C`, “inactive”; with `c1cc(-c2ccc3c(c2)OCO3)nc(Nc2ccc3c(c2)OCO3)n1`, “inactive”.

`O=C(Nc1nc(-c2ccncc2)cs1)c1ccco1`: the molecule was called inactive. For the molecule `COc1ccc(-c2cc(NCCc3ccncc3)n3ncnc3n2)cc1`, the outcome was inactive. The result for `c1cncc(CNc2ccnc(-c3ccc4[nH]ncc4c3)n2)c1` reads “inactive”; that for `O=[N+]([O-])c1cc(Nc2nccc(-c3ccc4c(c3)OCO4)n2)cc(C(F)(F)F)c1`, “inactive”; that for `CN(Cc1nccs1)c1ncnc2ccc(-c3ccc4c(c3)OCO4)cc12`, “inactive”. Regarding `CCOC(=O)c1ccc(-c2ccc3ncnc(NCc4ccc(C)o4)c3c2)o1`, the call was inactive. The result for `Clc1cc(Cl)cc(CNc2cc(-c3ccc4c(c3)OCO4)ncn2)c1` reads “inactive”; that for `CCCC(=O)Nc1nc(-c2ccc3c(c2)OCCO3)cs1`, “inactive”; that for `Brc1cc(Br)cc(CNc2nccc(-c3ccc4c(c3)OCO4)n2)c1`, “inactive”. In the case of `CN(Cc1cccs1)c1ncnc2ccc(-c3ccc4c(c3)OCO4)cc12`, the molecule was classed as inactive.

`Cc1ccc(CN(C)c2ncnc3ccc(-c4ccc5c(c4)OCO5)cc23)o1`: the molecule was classed as inactive. Consider `COc1ccc2c(c1)CCc1c-2n[nH]c1C(=O)O`, for which the molecule was classed as inactive. Take `Cc1c(-c2ccnc(NCc3cccnc3)n2)sc(=O)n1C`: the molecule was called inactive. In the case of `Clc1ccc(CNc2nccc(-c3ccc4cn[nH]c4c3)n2)cc1Cl`, the call was inactive. The result for `COc1cccc(Nc2nc(NCCO)c3ccccc3n2)c1` reads “inactive”. With `O=C(NCc1ccco1)c1sc2ccccc2c1Cl` the entry was “inactive”.
